Source: PubChem BioAssay
The list is not random: actives were taken first. Their share in the collection is about 3.4%.
SIRT5 inh: sirtuin-5 (human) deacylase inhibition. Q9NXA8. 330,000 tested, 1.1% active. Purified SirT5, succinyl-peptide AMC, trypsin-coupled fluorescence. inhibition, % at 15 µM; in the data active = inhibition above about 15%
Target sequence (Q9NXA8 whole entry, looked up): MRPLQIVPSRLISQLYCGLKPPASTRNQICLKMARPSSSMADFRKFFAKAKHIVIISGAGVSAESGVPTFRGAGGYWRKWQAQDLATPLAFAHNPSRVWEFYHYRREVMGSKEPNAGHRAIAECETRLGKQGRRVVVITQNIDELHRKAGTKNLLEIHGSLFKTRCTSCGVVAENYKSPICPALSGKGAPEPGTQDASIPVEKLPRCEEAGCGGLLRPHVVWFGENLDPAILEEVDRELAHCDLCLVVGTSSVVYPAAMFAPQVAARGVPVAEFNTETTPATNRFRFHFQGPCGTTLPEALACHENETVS
rRNA inh HTS: inhibitors of bacterial rRNA selective over humanized ribosomes; GFP signal change (wild-type ribosome), % (no concentration beside the values); E. coli WT GFP vs humanized-ribosome RFP mutants, fluorescence, 24 h; stronger effect = lower value; DMSO median 0, no signal -100; AID 720706; 350,000 tested, 1.6% active;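 active = significant combined selectivity score with lowered wild-type GFP, culture density cut under 30%, mutant RFP and density less affected; inactive = any of these conditions unmet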
EWS-Fli block: inhibitors of EWS/Fli oncoprotein transcriptional activity; 350,000 tested, 0.67% active; inhibition, % at 12.6 µM; AID 651661; A673 NR0B1-luciferase reporter, viability-normalised;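 active = mean inhibition of at least 50% after viability correction, with every replicate also passing that limit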;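 note: firefly luciferase signal divided by Alamar Blue viability fluorescence both relative to DMSO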
PAX8 reporter: lowers PAX8-driven luciferase in RMG-I cells; inhibition, % at 12.6 µM; RMG-I TPO-luciferase reporter, SteadyGlo, 24 h; 360,000 tested, 1.2% active;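 active = mean replicate inhibition at least 60% with every replicate also reaching 60%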;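 note: luciferase light reporting Pax8 driven TPO promoter activity; plate controls were median of neutral control wells for no effect and mitoxantrone controls for full effect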
PGC1a acetyl inh: lowers PGC1a acetylation signal in U2OS cells. 350,000 tested, 0.17% active. AlphaScreen anti-acetyl-lysine; with virally co-expressed GCN5 acetyltransferase. inhibition, % at 15.6 µM;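 active = every replicate shows inhibition of at least 40%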;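 note: 0% = neutral control wells and 100% = positive control wells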
LGR2 antag: Drosophila LGR2 receptor signaling inhibition. HEK293 LGR2, CRE-luciferase, bursicon-stimulated, 4 h. inhibition, % at 9.99 µM. 380,000 tested, 0.35% active;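 active = drop in luminescence signal, shown as inhibition above about 50% in the replicate tests, limit read from the data, passing the limit was not always enough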;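 note: agonist challenge used bursicon conditioned medium at about half maximal strength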
DNA binding: binds DNA displacing acridine orange. AC35, µM (series often up to 68 µM), for the others: at the top dose activity change, negative = DNA binding. shares compounds with EWS-Fli block. salmon sperm DNA acridine orange fluorescence polarization. 640 tested, 2% active;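 active = fitted curve reaches a 35% signal fall AC35 below twice the sample's top valid tested dose, actives reach about 48 µM in these data; inactive = the rest, including activity in the rising direction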;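 note: lower polarization ratio signals compound binding to DNA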
* = called active by the depositor; ? = inconclusive; / = not tested or not shown; ! = not active in a repeat.

SMILES	SIRT5 inh	rRNA inh HTS	EWS-Fli block	PAX8 reporter	PGC1a acetyl inh	LGR2 antag	DNA binding
COc1ccc(S(=O)(=O)N(C)C[C@H]2Oc3ccc(NS(=O)(=O)c4cn(C)cn4)cc3C(=O)N([C@H](C)CO)C[C@H]2C)cc1	/	4	-17	/	1	-16	/
COCC(=O)N1CC2(C1)CN(C(=O)c1ccccn1)[C@H](CO)c1c2c2ccc(OC)cc2n1C	/	4	/	/	/	/	/
Cc1ccc(C(C)C)c(OCc2ccc(C(=O)N/N=C/c3ccc(O)cc3O)cc2)c1	-2	/	63*	?	/	/	13%
Cc1cc(C(=O)CSc2nnc3ccccn23)c(C)n1-c1ccccc1	/	/	/	81*	/	98*	/
CNC(=O)/C(C#N)=C/c1c(N(Cc2ccccc2)Cc2ccccc2)nc2c(C)cccn2c1=O	/	/	/	9	0	2	/
C[C@@H]1CN([C@H](C)CO)C(=O)Cc2cc(NC(=O)c3ccncc3)ccc2O[C@H]1CN(C)Cc1ccc(Cl)c(Cl)c1	1	-11	/	7	3	34	/
CCc1nnc(NC(=O)c2nc(S(=O)(=O)Cc3ccccc3)ncc2Cl)s1	-1	4	/	24	/	3	/
COc1ccc(C(=O)C(CN2CCCC2)c2ccccc2)cc1 (centres undefined)	/	/	/	/	-167	/	/
COc1cc(/C=N/NS(=O)(=O)c2ccc3ccccc3c2)ccc1OCc1ccc(C(=O)O)cc1	3	-23*	69*	84*	-1	82*	10%
N/C(=N\OC(=O)COc1ccc(Cl)cc1)c1ccc(Cl)cc1	-1	17	-2	-6	-11	-13	/
C/C(=N\Nc1cccc2cccnc12)c1ccccn1	1	-6	61*	-63	/	56*	-1%
CN(C)C(=O)c1cccc(-c2ccc(C3[C@@H]4CN(Cc5nccs5)C[C@H]3N4)cc2)c1 (some centres undefined)	/	1	59*!	-9	9	-11	-3%
N#Cc1ccc(C(=O)N2CCC3CC2c2cc(-c4ccccc4)ccc23)cc1 (centres undefined)	-2	2	0	10	0	8	/
CO[C@@H]1CN(C)C(=O)c2ccc(NC(=O)C3CCOCC3)cc2OC[C@H](C)N(C)C[C@@H]1C	/	2	-2	-8	4	17	/
CCOC(=O)c1ccc(N2N=C(C)/C(=C/C=C/c3ccco3)C2=O)cc1	/	/	/	5	10	/	/
Cc1cc(C(=O)c2ccc3ccccc3c2)c(C)o1	-1	-23*	-35	-28	20	-36	/
Nc1nc(N)c2c(ccc3nccc32)[nH]1	-43	-24	56*	16	/	0	-12%
O=C(C[C@H]1C[C@H]2c3cc(NC(=O)Nc4ccccc4F)ccc3O[C@H]2[C@H](CO)O1)NCC1CC1	2	-3	3	-3	-3	-5	/
CCCCc1c(-c2ccccc2OC)ncn1Cc1ccc(C(C)(C)C)cc1	/	-50	62*	72*	/	37	5%
c1ccc(Nc2ccccn2)cc1	/	/	/	-27	2	/	/
O=C(NC[C@@H]1CC[C@@H]2[C@@H](CN2Cc2nccs2)O1)C1CCC1	-7	/	2	-33	1	/	/
COc1cc(C(=O)Nc2cccc(NC(=O)c3ccccc3)c2)cc(OC)c1OC	-5	1	-3	12	6	-16	/
CC1Sc2ccc(C(=O)Nc3ccc(S(=O)(=O)N(C)C)cc3)cc2NC1=O (centres undefined)	3	-7	15	22	-11	1	/
COc1cccc(-c2cccc(-c3nc(C(=O)NCC(F)(F)F)cc4c3[C@H](CCO)N([S@@](=O)C(C)(C)C)C4)c2)c1	1	-6	54*	45	-14	7	-9%
O=C(CSc1nc2scc(-c3ccccc3)c2c(=O)[nH]1)NC1CCCCC1	8	13	8	-3	/	-23	/
SMILES	SIRT5 inh	rRNA inh HTS	EWS-Fli block	PAX8 reporter	PGC1a acetyl inh	LGR2 antag	DNA binding
CCOc1ccc(-c2cc(CCCC(=O)N3CCN(c4ccc(OC)cc4)CC3)no2)cc1	-4	-3	60*	-9	/	-24	-8%
C/C(=N\Nc1cccc([N+](=O)[O-])c1)c1cc2ccccc2o1	-5	/	-114	-129	/	/	/
CCNC(=O)C[C@H]1CC[C@@H]2[C@H](COC[C@@H](O)CN2C(=O)c2cccnc2)O1	-2	-1	6	-7	1	-21	/
Cc1cc(C)n(-c2nc(NC(C)(C)C)nc(NC(C)(C)C)n2)n1	/	/	/	/	1	/	/
O=C(NCc1cccnc1)c1ccc(-c2ccc(Cl)cc2)o1	-9	-2	11	-4	/	-2	/
Brc1ccc(CSc2nnc(-c3ccco3)o2)cc1	0	-22*	82*	-46	/	-26	-3%
CCCN1C/C(=C/c2ccc3c(c2)OCO3)C(=O)/C(=C/c2ccc3c(c2)OCO3)C1	-1	/	64*	4	14	-14	-19%
O=c1c2ccccc2oc2cc(C#CC3(O)CCCCC3)ccc12	1	-28	77*	7	-12	/	6%
CC(=O)NC1=NC(=O)/C(=C/c2cn(C(C)=O)nc2-c2ccccc2)S1	2	-3	9	-21	/	/	/
CNC[C@@H]1Oc2c(NC(=O)NC(C)C)cccc2C(=O)N([C@@H](C)CO)C[C@H]1C	1	3	-1	/	/	-8	/
O=C(CN1C2CCCC1CC(NC(=O)c1ccco1)C2)Nc1ccccc1C(F)(F)F (centres undefined)	/	/	/	22	-11	/	/
C[C@@H]1CN([C@H](C)CO)C(=O)c2ccccc2-c2ccccc2CO[C@@H]1CN(C)S(=O)(=O)c1ccc(C(F)(F)F)cc1	7	-1	6	-14	-9	0	/
CN(C)c1ccc(N=Nc2ccc(C(=O)O)cc2)cc1	5	9	65*	56	/	-49	-3%
C(=Cc1cccnc1)c1ccncc1	0	5	-4	16	3	11	/
CC=Cc1ccc2n(c1=O)C[C@@H]1[C@@H](CO)[C@H](C(=O)NCc3ccccc3)[C@H]2N1Cc1ccccc1OC (mixture of isomers)	2	0	10	5	7	-29	/
COc1ccc(OC)c(-c2nnc3n2N=C(c2ccc(OC)c(OC4CCOC4)c2)CS3)c1 (centres undefined)	5	-28*	59*	97*	-9	-1	-2%
CN(Cc1ccccc1)C(=O)c1ccc(NC(=O)Cc2cccc(NC(=O)C3CCN(C(=O)C4CC4)CC3)c2)cc1	/	1	-2	1	3	4	/
